Experimental data: PubChem BioAssay (NCI)
About 83,000 compounds went through this panel and 20% of them were active in at least one assay; those are over-represented in the sample as a whole.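 Cells were grown in 96-well plates and exposed to the test compound at a single concentration for 48 hours; results are reported as percent growth, with values below 10 considered active.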 The source made the active and inactive calls.

System: MDA-MB-468 breast
Assay: NCI-60 one-dose screen, 48 h (100 = growth as untreated, 0 = no growth, -100 = all killed)
Conditions: 10 µM unless noted

Compound | growth
O=C(NCc1ccco1)Nc1cccc2c(NC(=O)NCc3ccco3)cccc12 | 85.7% [100 µM] (inactive)
Brc1ccc(-c2[nH]ncc2-c2c[nH]c3ccccc23)cc1 | 99.5% (inactive)
CCOC(=O)CC1CSC(N/N=C/c2ccc(O)cc2)=N1 (stereo not given) | 108% (inactive)
CCN(CC)C(CC(=O)c1ccccc1)C(=O)c1ccccc1 (stereo not given) | 56.1% (inactive)
CC(=O)[C@H]1CC[C@H]2[C@@H]3CC[C@H]4CC=CC[C@]4(C)[C@H]3CC[C@]12C | 84.7% (inactive)
O=C1/C(=C/c2ccccc2O)C(=S)SN1Cc1ccco1 | 64.7% (inactive)
CCN(CCNc1ccc(C)c2sc3ccccc3c(=O)c12)CC(C)(C)O | 26% (inactive)
CCN(CC)c1ccc(CN(CC(=O)c2ccc(Cl)c(Cl)c2)Cc2ccccc2)cc1 | 91.9% (inactive)
Cc1ccc2c(c1)sc(-c1ccc(N(C)C)cc1)[n+]2C | -11.3% (active)
CC1(C)CC2=C3C=C[C@@H]4[C@@]5(C)CCC(=O)C(C)(C)[C@@H]5CC[C@@]4(C)[C@]3(C)CC[C@@]2(C(=O)O)C[C@H]1O | 40.3% (inactive)
O=C1Nc2c(ccc(Cl)c2Cl)/C1=C/c1ccccn1 | 50.6% (inactive)
N#CC(=C1C=CC(=NO)C=C1)c1ccccc1 | 13.8% (inactive)
Cc1ccc(C2SCC(=O)N2NC(=O)c2[nH]c3ccc(F)cc3c2-c2ccccc2)cc1 (stereo not given) | 96% (inactive)
COc1cc(C2CC(c3ccc(C)cc3)=NN2C=O)ccc1Oc1ccnc2cc(Cl)ccc12 (stereo not given) | 58.4% (inactive)
Nc1ccc2c(c1)C(=O)C(=O)c1c-2nc2ccccn12 | -38.2% (active)
CC(=O)c1ccc(N=C(C#N)C2=C(O)c3ccccc3C2=O)cc1 | 94.5% (inactive)
COc1cc(NCCC2CCCCN2)c2ncccc2c1OC (stereo not given) | 73.8% (inactive)
Cc1cc(C(N)=O)cc(C)c1C(=O)OCCCl | 115% (inactive)
CCCCCCCCCC(=O)Oc1ccc(/C(=C(/C)Cc2cccc(OC)c2)c2ccc(OCCN(C)C)cc2)cc1 | 103% (inactive)
CCCCCCCC(=O)SCC/C=C/[C@@H]1CC(=O)NCc2cccc(n2)CN(Cc2ccc3ccccc3c2)CC(=O)N[C@@H](C(C)C)C(=O)O1 | 7.6% (active)

Compound | growth
C=CCn1c(SCC(=O)Nc2cccc(C(=O)/C=C/c3ccccc3)c2)nc2ccccc2c1=O | 78.9% (inactive)
COc1ccc(C/C(C)=C(\c2ccc(O)cc2)c2ccc(OCCN3CCCCC3)cc2)cc1 | 70.2% (inactive)
CCNC(=S)NNC(=O)c1cc2ccc1CCc1ccc(cc1)CC2 | 106% (inactive)
O=c1ccc(N=Nc2ccc([N+](=O)[O-])cc2)ccc1O | -15.7% (active)
Cc1ncc(-c2ccnc(Nc3ccc(S(C)(=O)=O)cc3)n2)n1C(C)C | -48.8% (active)
CN1C(=O)CN2CCc3ccccc3C2c2cc(Cl)ccc21 (stereo not given) | 115% (inactive)
Fc1ccc2c(c1)c(-c1nc(-c3c[nH]c4ncccc34)cs1)cn2CCCN1CCCCC1 | 76.6% (inactive)
Clc1cc(Cl)c2nc(-c3ccc(-c4ccc(/C=N/NC5=NCCN5)cc4)s3)cn2c1 | 103% (inactive)
O=c1oc2c(cnc3ccccc32)cc1-c1cccc(Cl)c1 | 104% (inactive)
Cc1c(-n2nnc(-c3nc4ccccc4s3)c2N)c(=O)n(-c2ccccc2)n1C | 110% (inactive)
Cn1c(N)c(N=O)c(=O)[nH]c1=O | 115% (inactive)
Cn1ccnc1C(=O)/C=C/c1ccc(C(=O)Nc2ccc(S(F)(F)(F)(F)F)cc2)cc1 | 14.5% (inactive)
Nc1ccc2c(c1)/C(=N/O)c1cc([N+](=O)[O-])ccc1-2 | 89.8% (inactive)
CCOC(=O)C1CSC(C)(C(=O)OCC)N1 (stereo not given) | 105% (inactive)
CCN1CC(=O)N(/N=C2\C(=O)Nc3ccccc32)C1=S | 73.1% (inactive)
Cc1ccc(NC(=O)N[C@@H](Cc2cc(F)cc(F)c2)C(=O)N[C@@H]2C(=O)N3CCC[C@H]3C(=O)N3CCOC[C@H]3C(=O)N[C@@H](C)C(=O)N3C[C@H](C)C[C@H]3C(=O)O[C@H]2C)cc1 | 5.17% (active)
CNC(=O)c1cccc(Cn2nc(C)c(NC(=O)c3ccc(COc4ccc(C(F)(F)F)cc4C)cc3)c2C)n1 | 3.58% (active)
IP(CCCSc1n(Cc2ccc3ccccc3c2)c(-c2ccccc2)c(-c2ccccc2)[n+]1Cc1ccc2ccccc2c1)(c1ccccc1)(c1ccccc1)c1ccccc1 | -21.5% (active)
CC1C(C)N(C(=O)CCl)c2ccccc2N1C(=O)CCl (stereo not given) | -69% (active)
CCCCNNC(=O)c1ccc(-c2cccc(F)c2F)cc1 | -4.26% (active)
